The list is not random: actives were taken first. Their share in the collection is about 3.6%.
PI5P4Ka inh = inhibitors of human PI5P4K alpha | P48426 | AID 652105 | 330,000 compounds, 1.2% hits | PI5P4Kalpha enzyme, ADP-Glo luminescence, 60 min; stronger effect = lower value | max response, %; active means max response of -50% or lower; inconclusive means between -30% and -50%; inactive means -30% or higher; further: value at the top dose of about 77 µM; on the % scale 0 is the no-effect control and ±100 the full control effect
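Quantitative HTS of the MLSMR library against PI5P4Kalpha with substrate. ATP added last at 5 microM final; room temperature, 60 minutes. Remaining ATP depleted, ADP converted and read as luminescence.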
VDR inh = inhibitors of human vitamin D receptor | VDR-SRC2-3 peptide fluorescence polarization, 2 h | Potency, µM, inactives show max response, negative = inhibition, hits mostly inhibitors | 400,000 compounds, 0.93% hits; further: potency means the concentration at half of the fitted maximal effect; on the % scale 0 is the no-effect control and ±100 the full control effect
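Two reagent solutions held at 4 deg C in the dark were dispensed, compounds pinned at 23 nl, and the mixture incubated 2 h at room temperature. Read-out: fluorescence polarization of VDR–SRC2-3 peptide binding.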
Rango complex inh = prevents formation of the Rango-importin beta complex; Q14974; Rango CFP/YFP FRET sensor + importin beta, 45 min; AID 540263; 340,000 compounds, 0.031% hits; Potency, µM (titrated, usually from 92.2 µM), without a hit: at the highest dose inhibition of complex formation; calls by dose curve;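 further: potency means the concentration at half of the fitted maximal effect; 0% = DMSO wells and 100% = buffer wells lacking importin beta; nearly all actives have a fitted effect of over 15% in size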
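FRET biosensor (snurportin 1 IBB flanked by EYFP and cerulean), 50 nM, with compound 5 min, then 0.125 microM importin beta in PBS, 1 mM DTT, 0.02% Tween-20, 0.1% BSA. CFP/YFP ratio read after 45 min at room temperature; pre-read flags interference.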
GCN5L2 inh = inhibitors of human GCN5L2 histone acetyltransferase. Q92830. GCN5L2 HAT assay, ThioGlo1 CoA-SH fluorescence. Potency, µM (titrated, usually from 58.9 µM), inactives show at the highest dose activity change, negative = inhibition, hits mostly inhibitors. 390,000 compounds, 0.21% hits; further: potency means the concentration at half of the fitted maximal effect; on the % scale 0 is the no-effect control and ±100 the full control effect
Target sequence (Q92830 whole entry, looked up): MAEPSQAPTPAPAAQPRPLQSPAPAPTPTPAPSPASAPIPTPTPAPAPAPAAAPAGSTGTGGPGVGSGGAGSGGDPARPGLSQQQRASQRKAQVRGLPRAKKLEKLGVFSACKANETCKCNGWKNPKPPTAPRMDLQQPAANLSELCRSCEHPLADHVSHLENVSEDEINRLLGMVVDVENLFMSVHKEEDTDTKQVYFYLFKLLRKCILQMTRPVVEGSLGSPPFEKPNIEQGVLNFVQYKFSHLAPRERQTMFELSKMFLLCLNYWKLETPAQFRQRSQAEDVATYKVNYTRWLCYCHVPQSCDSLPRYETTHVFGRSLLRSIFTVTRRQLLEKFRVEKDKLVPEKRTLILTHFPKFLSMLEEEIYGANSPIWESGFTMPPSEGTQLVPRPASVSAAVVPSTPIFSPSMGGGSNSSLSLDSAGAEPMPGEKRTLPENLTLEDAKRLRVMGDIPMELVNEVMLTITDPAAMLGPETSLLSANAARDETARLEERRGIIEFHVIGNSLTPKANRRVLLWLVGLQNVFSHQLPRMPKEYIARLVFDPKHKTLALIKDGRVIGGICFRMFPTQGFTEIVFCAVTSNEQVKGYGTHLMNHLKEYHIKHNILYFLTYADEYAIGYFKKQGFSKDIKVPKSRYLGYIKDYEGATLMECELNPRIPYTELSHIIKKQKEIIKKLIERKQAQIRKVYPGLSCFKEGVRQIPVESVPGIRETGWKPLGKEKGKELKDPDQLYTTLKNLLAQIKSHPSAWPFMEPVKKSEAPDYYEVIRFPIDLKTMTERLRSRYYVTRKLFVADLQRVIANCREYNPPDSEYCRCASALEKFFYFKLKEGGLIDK
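ThioGlo1-coupled HAT assay: 20nM GCN5L2, 70uM acetyl-CoA, 75uM H3(1-25) peptide, pH 7.5. Fluorescence read at 340/540nm at start and after 20 min at room temperature.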
Rango dissoc inh = inhibition of RanGTP-driven Rango-importin beta dissociation | O95149+P62826 | Biochemical FRET Rango-importin beta, RanGTP-induced dissociation | Potency, µM (top dose mostly 46.1 µM), inactives show at the highest dose activity change, negative = inhibition | 340,000 compounds, 0.071% hits; calls by dose curve; further: potency means the concentration at half of the fitted maximal effect; % of control where 0% means no effect; nearly all actives have a fitted effect of over 45% in size
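Compounds sat 5 min at room temperature with 0.1 uM Rango biosensor plus 0.25 uM importin beta, then FRET pre-read. RanGTP-RCC1 (0.6 uM Ran, 2mM GTP, 0.2 uM RCC1) added for 45 min, and the CFP/YFP post-read measured blocked complex dissociation.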
PLK1 PBD block = inhibitors of human PLK1 polo-box domain binding; P53350; Plk1 PBD binding of FITC phosphopeptide, fluorescence polarization; Potency, µM, for the others: max response, negative = inhibition, usual class: inhibitors; 360,000 compounds, 2.8% hits; further: potency means the concentration at half of the fitted maximal effect; series mostly up to about 57 µM; on the % scale 0 is the no-effect control and ±100 the full control effect; nearly all actives have a fitted effect of over 65% in size
Numbers without * were called inactive; ? = inconclusive; / = no result given. Unless noted, the call rests on the fitted dose curve; in most records, active means well fitted curve in the direction sought with a large enough effect; inconclusive means small, poorly fitted or top-dose-only effect, or another doubt; inactive means no such curve, though single readings can be large; an effect the other way counts as inactive or inconclusive.

SMILES	PI5P4Ka inh	VDR inh	Rango complex inh	GCN5L2 inh	Rango dissoc inh	PLK1 PBD block
COc1cc(C2Nc3ccccc3C(=O)N2NS(C)(=O)=O)c([N+](=O)[O-])cc1OC (stereo unspecified)	-5.9	?	-1.5%	-20.1%	-10.3%	-9.4%
CC(c1ccccc1)C1C(C#N)=C(N)SC(N)=C1C#N (stereo unspecified)	?	-19.0%	0.2%	-5.7%	-7.4%	-27.2%
O=C(CSc1ccc(Br)cc1)NC1CCS(=O)(=O)C1 (stereo unspecified)	-0.3	?	3.2%	-2.8%	35.7%	16.8µM*
CCCN1CNc2c(c(=O)[nH]c(=S)n2CCC(C)C)C1	/	-8.9%	/	/	/	/
CCOC(=O)C(Cc1ccccc1)NC(=O)CCc1c(C)nc2nc(C)nn2c1C (stereo unspecified)	-10.4	?	?	-3.5%	-9.5%	26.7µM*
CC1CCCCC1NC(=O)/C(C#N)=C/c1ccc(F)c(F)c1 (stereo unspecified)	5.6	6.4%	-0.6%	2.0%	3.8%	-3.1%
N#CN=C1SCCS1	-54.0*	-29.5%	?	-3.5%	-0.4%	3.36µM*
CCOC(=O)c1cccc(NC(=O)c2ccc3snnc3c2)c1	/	22.6%	/	-3.6%	/	/
O=C1C(=Cc2cccs2)C(=O)c2ccccc21	9.2	7.6%	4.6%	-1.2%	3.3%	8.44µM*
C=C(C)CNC(=S)Nc1sc2c(c1C(=O)OCC)CC(C)(C)OC2	-10.6	?	-2.7%	-1.2%	-14.1%	18.9µM*
O=C1NC(=O)C(=Cc2ccc(Cl)c(Cl)c2)S1	-26.0	-20.8%	1.2%	/	-7.4%	-18.0%
O=c1[nH]c(=S)c2[nH]cnc2[nH]1	/	-3.7%	/	/	/	/
COc1cc(OC)cc(-c2c(-c3cccs3)c3cc(-c4cc(OC)c(OC)c(OC)c4)ccc3n2C)c1	10.0	-2.3%	-2.4%	-12.3%	-9.7%	-5.8%
CCc1ccccc1NC(=O)c1ccc2c(O)c(S(=O)(=O)c3ccccc3)c(=O)[nH]c2c1	/	12.1%	/	-11.7%	/	/
COc1ccc(CCn2c3c(c(=O)[nH]c2=S)CN(Cc2ccccc2)CN3)cc1OC	/	89.1µM*	/	/	/	/
O=C(NCc1ccc(F)cc1)NC(=O)c1ccc(Cl)cc1	5.3	-4.0%	2.9%	-32.1%	4.5%	-5.8%
COc1ccc(C(=O)NCc2ccc3c(c2)OCO3)c(OC)c1	-9.1	?	-2.6%	?	-0.9%	26.7µM*
CSCC[C@H](NC(=O)c1ccc(NC[C@@H](N)CS)cc1-c1ccccc1)C(=O)O	/	7.94µM*	/	-28.4%	/	/
Oc1ccc(Cl)cc1C1=NNC(c2cccs2)C1 (stereo unspecified)	-8.8	?	?	?	0.9%	15µM*
O=C1C(Cl)=C(N2CCCCC2)C(=O)C(Cl)=C1c1cnc(N2CCCCC2)s1	/	?	-2.5%	-21.3%	-10.4%	7.52µM*
CC(C)CNC(=O)N1c2ccccc2Sc2ccccc21	-6.7	6.5%	5.0%	-2.2%	-10.2%	-3.2%
O=c1ccc2ccccc2[nH]1	/	-1.4%	/	0.4%	/	/
CC1CCCCN1C(=O)CSc1nc(C2CC2)nc2c1cnn2-c1ccccc1 (stereo unspecified)	/	-10.5%	2.6%	-11.3%	-7.3%	26.7µM*
COc1ccc(NS(=O)(=O)c2cc(NC(=O)C3CC3)ccc2N2CCCCC2)cc1	1.5	-7.8%	-3.3%	-1.7%	0.1%	-9.5%
CCOCc1nnc(NC(=O)CSc2ccccc2)s1	-12.0	6.1%	-3.6%	-12.2%	10.3%	?
CC(C(=O)O)C1CCC2C3CC=C4CC(O)CC[C@@]4(C)C3CC[C@]12C (stereo partly specified)	/	11.2%	/	-7.1%	/	/
CC1CCc2nn(CC(=O)Nc3ccccc3Cl)cc2C1 (stereo unspecified)	/	-5.0%	/	-2.8%	/	/
Nc1ccc(N2CCCCC2)c(S(=O)(=O)Nc2ccccc2Cl)c1	?	-14.5%	-1.4%	-14.8%	0.5%	26.7µM*
CN(C)CC(=O)c1ccc(-c2ccccc2)cc1	/	?	3.3%	-5.8%	-18.5%	-8.7%

Screens (PubChem)
